In PubChem BioAssay (NCATS):
Records with an inconclusive call do not appear. Calls of active or inactive are those of the source. Calls come from the whole dose curve; as a rule, active = well fitted curve in the direction sought with a large enough effect; inconclusive = small, poorly fitted or top-dose-only effect, or another doubt; inactive = no such curve, though single readings can be large; an effect the other way counts as inactive or inconclusive.

How the values were obtained:
[1] = Cellular Toxicity (caspase-3) Mesangial (AID 660); conditions: mesangial cells, normalized: DMSO 0%, 100 µM tamoxifen 100%; at 91.7 µM (top of the series);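 note: cells exposed to compound for 16 h before the caspase read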
In short: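 Human renal glomerular mesangial cells (1000/well) were treated with compounds for 16 h at 37 °C in complete medium, then caspase 3/7 activity was read by Caspase-Glo luminescence. Data were normalized to DMSO and 100 uM tamoxifen; AC50 from Hill fits.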

[2] = Cellular Toxicity (caspase-3) SK-N-SH (AID 661);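 note: 0% = DMSO basal and 100% = 10 µM staurosporine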
In short: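 SK-N-SH human neuroblastoma cells (1500/well) were treated with compounds for 16 hr at 37 °C in complete medium; caspase 3/7 activity was read by Caspase-Glo luminescence. AC50 came from Hill fits of data normalized to DMSO and 10 uM staurosporine.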

[3] = Cellular Toxicity (caspase-3) H-4-II-E (AID 663); conditions: H-4-II-E rat hepatoma, scaled: DMSO 0%, 100 µM tamoxifen 100%; at 92.2 µM (top of the series);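 note: cells exposed to compound for 16 hr before readout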
In short: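 Apoptosis induction is scored as increased luminescence from caspase 3/7 substrate cleavage in rat hepatoma H-4-II-E cells exposed to compound for 16 hr. Activity is scaled between DMSO and 100 uM tamoxifen.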

[4] = Cellular Toxicity (caspase-3) Hek293 (AID 664); conditions: HEK293 caspase-3 activation, DMSO = 0%, 100 µM tamoxifen = 100%; at 92.2 µM (top of the series);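 note: cells exposed to compound for 16 h at 37 °C before readout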
In short: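 HEK293 cells were exposed to compounds in complete medium for 16 hr at 37 °C, then caspase-3/7 activity was read by Caspase-Glo 3/7 luminescence after 20 min at room temperature. Data normalized to DMSO and 100 uM tamoxifen; AC50 from Hill fits.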

[5] = Cellular Toxicity (caspase-3) N2a (AID 665);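 note: compound exposure lasted 16 h at 37 °C before readout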
In short: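 Mouse N2a neuroblastoma cells (1500/well) were treated with compounds for 16 h at 37 °C, then caspase-3/7 activity was read by Caspase-Glo luminescence after 1 h at room temperature. Data were normalized to DMSO and 10 uM staurosporine; AC50 from Hill fits.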

[6] = Cellular Toxicity (caspase-3) NIH 3T3 (AID 666);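 note: caspase signal read after 16 h compound exposure; 0% = DMSO basal and 100% = 100 µM tamoxifen stimulation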
In short: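 Mouse NIH 3T3 fibroblasts (1000 cells/well) were treated with compound for 16 hr at 37°C in complete medium; caspase-3/7 activity was read by Caspase-Glo luminescence. Normalized to DMSO and 100 uM tamoxifen; AC50 from Hill fits.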

[7] = Cellular Toxicity (caspase-3) Renal Proximal Tubule (AID 667); conditions: Potency: caspase-3 activation;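 note: cells exposed to compound for 16 hours at 37 °C before detection; 0% = DMSO basal and 100% = 10 µM staurosporine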
In short: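 In qHTS format, rat primary proximal tubule cells seeded at 1000 per well are exposed to compounds for 16 hours at 37 °C. An increase in Caspase-Glo 3/7 luminescence indicates caspase activation.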

[8] = biological target: Cytochrome P450 3A4 (Homo sapiens) (UniProt P08684); assay: qHTS Assay for Inhibitors and Substrates of Cytochrome P450 3A4 (AID 884); note: % is set by controls: 0 for no effect and ±100 for the full control effect; nearly all actives have a fitted effect of over 50% in size
Cytochrome P450 3A4 (Homo sapiens), sequence (P08684 whole entry, looked up): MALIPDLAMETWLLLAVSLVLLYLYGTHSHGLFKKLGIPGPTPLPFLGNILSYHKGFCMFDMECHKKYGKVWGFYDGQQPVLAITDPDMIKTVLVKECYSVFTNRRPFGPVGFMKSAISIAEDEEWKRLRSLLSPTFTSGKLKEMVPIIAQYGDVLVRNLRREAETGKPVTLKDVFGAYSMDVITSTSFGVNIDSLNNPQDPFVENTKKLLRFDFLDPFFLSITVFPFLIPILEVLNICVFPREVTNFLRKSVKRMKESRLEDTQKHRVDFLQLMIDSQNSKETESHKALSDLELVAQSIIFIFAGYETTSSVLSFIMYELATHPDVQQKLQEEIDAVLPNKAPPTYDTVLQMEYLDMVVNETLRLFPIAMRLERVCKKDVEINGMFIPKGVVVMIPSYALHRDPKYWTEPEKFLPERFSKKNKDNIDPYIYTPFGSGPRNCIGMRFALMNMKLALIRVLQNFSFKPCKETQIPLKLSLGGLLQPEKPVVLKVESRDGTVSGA
In short: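 20 nM human CYP3A4 with 25 uM Luciferin-PPXE (at KM) in 200 mM KPO4, preincubated 10 min with compound; NADPH regeneration started a 60 min RT reaction. Luciferin detected by luminescence, normalized to 57 uM ketoconazole as full inhibition.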

[9] = MultiTox-Fluor Cytotoxicity Assay - LYMP1-001 - Dead Cells (AID 946)
In short: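 Seed 2500 LYMP1-001 cells/well, incubate 5 hr at 37 C; add compound, 16 hr at 37 C; add MultiTox-Fluor reagent, 60 min RT; read dead-cell fluorescence Ex/Em=485/520. Normalize to DMSO and 15 uM tetraoctylammonium bromide.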

[10] = MultiTox-Fluor Cytotoxicity Assay - LYMP1-001 - Live Cells (AID 947);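 note: 0% = DMSO only and full inhibition = tetraoctylammonium bromide control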
[11] = Cell Viability - LYMP1-002 - Assay at 16 hr (AID 948);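 note: 0% = DMSO alone and full effect = 92 µM tetraoctylammonium bromide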
In short: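 Acute cytotoxicity is scored as a concentration-dependent fall in intracellular ATP in a human lymphoblastoid line (LYMP1-002) after 16 hr compound exposure at 37 C, measured by luciferase luminescence.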

[12] = MultiTox-Fluor Cytotoxicity Assay - LYMP1-002 - Live Cells (AID 955); note: % is set by controls: 0 for no effect and ±100 for the full control effect
In short: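 Human lymphoblastoid LYMP1-002 cells, 2500/well in complete medium, rested 5 hr at 37 C, then exposed to compounds for 16 hr at 37 C. Live-cell protease cleavage of GF-AFC read by fluorescence (Ex/Em 405/510) after 60 min at room temperature; AC50 from Hill fits.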

[13] = MultiTox-Fluor Cytotoxicity Assay - LYMP1-002 - Dead Cells (AID 960); note: nearly all actives have a fitted effect of over 60% in size
In short: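 Human lymphoblastoid cells (LYMP1-002), 2500/well in complete medium, were exposed to compounds for 16 hr at 37 C. Dead-cell protease activity was read as bis-AAF-R110 fluorescence (Ex/Em 485/520), normalized to DMSO and 15 uM tetraoctylammonium bromide; AC50 from Hill fits.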

[14] = MultiTox-Fluor Cytotoxicity Assay - LYMP1-003 - Dead Cells (AID 961); note: nearly all actives have a fitted effect of over 70% in size
In short: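 LYMP1-003 lymphoblastoid, 2500 cells/well, 5 hr settle then 16 hr cpd at 37 C; MultiTox-Fluor reagent 60 min RT; Ex/Em 485/520 dead-cell signal; norm. DMSO = 0%, 15 uM tetraoctylammonium bromide = 100%; Hill AC50.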

[15] = MultiTox-Fluor Cytotoxicity Assay - LYMP1-003 - Live Cells (AID 962);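 note: 0% = DMSO only and full loss = 92 µM tetraoctylammonium bromide; cytotoxic hits lower the live-cell protease signal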
In short: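 LYMP1-003 human lymphoblastoid cells (2500/well) in complete medium were preincubated 5 hr at 37 C, then exposed to compounds for 16 hr at 37 C. Live-cell protease cleavage of GF-AFC read by fluorescence (Ex/Em 405/510); AC50 from Hill fits.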

[16] = Cell Viability - LYMP1-003 - Assay at 24 hr (AID 963);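 note: plate controls were DMSO only for no effect and tetraoctylammonium bromide positive control for full effect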
In short: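 Human lymphoblastoid LYMP1-003 cells (2500/well) were rested 5 hr at 37 C, then exposed to compounds in complete medium for 24 hr at 37 C. Cellular ATP was quantified by CellTiter-Glo luminescence, and AC50 values came from Hill fits of concentration-response data.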

[17] = Cell Viability - LYMP1-003 - Assay at 40 hr (AID 964); note: % is set by controls: 0 for no effect and ±100 for the full control effect; nearly all actives have a fitted effect of over 60% in size
In short: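 Human lymphoblastoid LYMP1-003 cells, 2500/well in complete medium, rested 5 hr at 37 C, then exposed to compounds for 40 hr at 37 C. Viability read as intracellular ATP by CellTiter-Glo luminescence; AC50 from Hill fits of concentration-response data.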

[18] = Cell Viability - LYMP2-003 (AID 965);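 note: cells exposed to compounds for 24 h before reading; 0% = DMSO only and full effect = 92 µM tetraoctylammonium bromide; nearly all actives have a fitted effect of over 50% in size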
In short: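 Acute cytotoxicity is scored as a concentration-dependent drop in intracellular ATP, measured by luciferase luminescence in human lymphoblastoid cells treated for 24 hours at 37 C. AC50 values derive from Hill-equation modelling.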

[19] = Cell Viability - LYMP2-001 (AID 921);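 note: 0% = DMSO only and full inhibition = tetraoctylammonium bromide control wells; nearly all actives have a fitted effect of over 70% in size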
In short: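 qHTS, 1536-well; lymphoblastoid cells, 24 hr compound, 37 C; ATP by CellTiter-Glo, 30 min RT; luminescence; Hill-fit AC50.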

[20] = biological target: Cytochrome P450 3A4 (Homo sapiens) (UniProt P08684); assay: qHTS Assay for Activators of Cytochrome P450 3A4 (AID 885); note: nearly all actives have a fitted effect of over 65% in size
In short: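 Steps: enzyme/substrate mix dispensed; compound added, 10 min RT; NADPH regeneration solution added, 60 min RT; luciferin detection buffer stops reaction; 20 min later luminescence measured.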

CC=C(Cl)Cl
inactive: caspase-3 activation [1] -0.275% | outcome [2] | caspase-3 activation [3] 0.108% | caspase-3 activation [4] 0.136% | outcome [5] | outcome [6] | Potency [7] | Potency [8] | outcome [9] | outcome [10] | outcome [11] | outcome [12] | outcome [13] | Potency [14] | Potency [15] | Potency [16] | Potency [17] | Potency [18]

Fc1ccccc1
inactive: caspase-3 activation [1] -0.0832% | outcome [2] | caspase-3 activation [3] -0.374% | caspase-3 activation [4] -1.91% | outcome [5] | outcome [6] | Potency [7] | Potency [8] | Potency [19] | outcome [11] | outcome [12] | outcome [13] | Potency [14] | Potency [15] | Potency [16] | Potency [17] | Potency [18]

Cc1ccc(S(=O)(=O)NC2CCCCC2)cc1
inactive: caspase-3 activation [1] 0.471% | outcome [2] | caspase-3 activation [3] -0.0757% | caspase-3 activation [4] 2.22% | outcome [5] | outcome [6] | Potency [7] | outcome [20] | Potency [19] | outcome [9] | outcome [10] | outcome [11] | outcome [12] | outcome [13] | Potency [14] | Potency [15] | Potency [16] | Potency [17] | Potency [18]

CCCCC(=O)N(C)C
inactive: caspase-3 activation [1] 0.37% | outcome [2] | caspase-3 activation [3] -1.29% | caspase-3 activation [4] 1.13% | outcome [5] | outcome [6] | Potency [7] | Potency [8] | Potency [19] | outcome [11] | outcome [12] | outcome [13] | Potency [14] | Potency [15] | Potency [16] | Potency [17] | Potency [18]

CC(C)(C)OC=O
inactive: caspase-3 activation [1] 1.35% | outcome [2] | caspase-3 activation [3] 0.183% | caspase-3 activation [4] -1.63% | outcome [5] | outcome [6] | Potency [7] | Potency [8] | outcome [9] | outcome [10] | outcome [11] | outcome [12] | outcome [13] | Potency [14] | Potency [15] | Potency [16] | Potency [17] | Potency [18]

Nc1ccccc1[N+](=O)[O-]
inactive: caspase-3 activation [1] -0.609% | outcome [2] | caspase-3 activation [3] 1.23% | caspase-3 activation [4] -2.96% | outcome [5] | outcome [6] | Potency [7] | Potency [8] | Potency [19] | outcome [11] | outcome [12] | outcome [13] | Potency [15] | Potency [16] | Potency [18]

O=[N+]([O-])c1ccc2nc[nH]c2c1
inactive: caspase-3 activation [1] 0.38% | outcome [2] | caspase-3 activation [3] 2.59% | caspase-3 activation [4] 0.287% | outcome [5] | outcome [6] | Potency [7] | outcome [20] | Potency [19] | outcome [9] | outcome [10] | outcome [11] | outcome [13] | Potency [14] | Potency [16] | Potency [17] | Potency [18]

Cc1cc(C)c(N)cc1C
inactive: caspase-3 activation [1] -0.153% | outcome [2] | caspase-3 activation [3] -1.64% | caspase-3 activation [4] 2.78% | outcome [5] | outcome [6] | Potency [7] | Potency [19] | outcome [10] | outcome [11] | outcome [13] | Potency [14] | Potency [15] | Potency [16] | Potency [17] | Potency [18]

Oc1cccc(Nc2ccccc2)c1
inactive: caspase-3 activation [1] -0.245% | outcome [2] | caspase-3 activation [3] -0.0797% | caspase-3 activation [4] -0.23% | outcome [5] | outcome [6] | Potency [7] | outcome [20] | Potency [19] | outcome [10] | outcome [11] | outcome [12] | outcome [13] | Potency [14] | Potency [15] | Potency [17] | Potency [18]

CCC(=O)/C=C/C1C(C)=CCCC1(C)C (stereo unspecified)
inactive: caspase-3 activation [1] 0.383% | outcome [2] | caspase-3 activation [3] 2.63% | caspase-3 activation [4] 2.12% | outcome [5] | outcome [6] | Potency [7] | outcome [20] | Potency [19] | outcome [9] | outcome [10] | outcome [11] | outcome [12] | outcome [13] | Potency [14] | Potency [15] | Potency [16] | Potency [17] | Potency [18]

CCOc1ccc(NC(C)=O)cc1N
inactive: caspase-3 activation [1] 0.11% | outcome [2] | caspase-3 activation [3] 0.579% | caspase-3 activation [4] -1.58% | outcome [5] | outcome [6] | Potency [7] | Potency [8] | Potency [19] | outcome [10] | outcome [11] | outcome [13] | Potency [15] | Potency [17] | Potency [18]

CCOCCO
inactive: caspase-3 activation [1] -0.559% | outcome [2] | caspase-3 activation [3] -0.494% | caspase-3 activation [4] -0.913% | outcome [5] | outcome [6] | Potency [7] | Potency [8] | outcome [10] | outcome [11] | outcome [12] | outcome [13] | Potency [14] | Potency [15] | Potency [16] | Potency [17] | Potency [18]

O=[N+]([O-])c1ccc(CCO)cc1
inactive: caspase-3 activation [1] -1.2% | outcome [2] | caspase-3 activation [3] 0.267% | caspase-3 activation [4] -3.11% | outcome [5] | outcome [6] | Potency [7] | Potency [8] | outcome [9] | outcome [10] | outcome [11] | outcome [12] | outcome [13] | Potency [14] | Potency [15] | Potency [16] | Potency [17] | Potency [18]

COc1ccc(N)c(OC)c1
inactive: caspase-3 activation [1] 0.311% | outcome [2] | caspase-3 activation [3] 1.91% | caspase-3 activation [4] -1.28% | outcome [5] | outcome [6] | Potency [7] | outcome [20] | Potency [19] | outcome [9] | outcome [10] | outcome [11] | outcome [12] | outcome [13] | Potency [14] | Potency [15] | Potency [16] | Potency [18]
